This assay has as its target T1, GST-Nv-NF-kB (Cys allele) (Nematostella vectensis, UniProt E5G601 2-411).
T1 sequence: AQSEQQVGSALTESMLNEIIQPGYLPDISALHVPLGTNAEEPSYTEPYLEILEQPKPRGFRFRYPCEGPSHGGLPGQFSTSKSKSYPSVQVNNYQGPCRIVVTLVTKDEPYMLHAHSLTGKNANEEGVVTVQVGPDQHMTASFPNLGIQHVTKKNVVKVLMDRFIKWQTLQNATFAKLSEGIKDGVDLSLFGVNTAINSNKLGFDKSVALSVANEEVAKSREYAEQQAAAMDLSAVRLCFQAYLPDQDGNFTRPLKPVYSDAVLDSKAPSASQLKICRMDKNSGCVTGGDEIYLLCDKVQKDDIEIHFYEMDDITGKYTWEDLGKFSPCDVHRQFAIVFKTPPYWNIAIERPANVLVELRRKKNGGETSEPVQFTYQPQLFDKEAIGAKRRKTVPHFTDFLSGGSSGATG
The assay is described as follows: protein-binding microarray (PBM); PBM: ~300 nM protein, 6 mM HEPES pH 7.8, 80 mM KCl, 0.5 mM EDTA, 0.5 mM EGTA, 6% glycerol, 35 ng/ul poly-dIdC, 1% milk, 1 h, room temperature; Ap Aiptasia and Nv Nematostella (sea anemones) / Co Capsaspora / Aq Amphimedon (sponge) / Dm Drosophila / Hu human; RHD is the Rel homology domain; high values mean tight binding. Particulars: dsDNA, one strand shown.
Regarding “CCGATTAACATCAGGAATATACCTGATGTTAATCGGGTCTTGATTCGCTTGACGCTGCTG”, the binding signal turned out to be 1.47 z-score. To “CCGATTAACATCAAGGACTTTCCTGATGTTAATCGGGTCTTGATTCGCTTGACGCTGCTG” belongs 1.03 z-score; to “CCGATTAACATCAGTGTCCCGTTTGATGTTAATCGGGTCTTGATTCGCTTGACGCTGCTG”, 2.18 z-score; to “CCGATTAACATCACATTGGGAAATGATGTTAATCGGGTCTTGATTCGCTTGACGCTGCTG”, 2.26 z-score. To “CCGATTAACATCACATGTGGGAATGATGTTAATCGGGTCTTGATTCGCTTGACGCTGCTG” belongs 1.34 z-score.

For “CCGATTAACATCAATTGGGAAATTGATGTTAATCGGGTCTTGATTCGCTTGACGCTGCTG”, the binding signal came out at 3.36 z-score.

In turn, “CCGATTAACATCAAGGAAAAACCTGATGTTAATCGGGTCTTGATTCGCTTGACGCTGCTG” had a binding signal of 1.07 z-score. The same measure for “CCGATTAACATCAGGAAAAGTCCTGATGTTAATCGGGTCTTGATTCGCTTGACGCTGCTG”: 1.25 z-score; for “CCGATTAACATCACAAATGGGAATGATGTTAATCGGGTCTTGATTCGCTTGACGCTGCTG”: 1.95 z-score.

Turning to “CCGATTAACATCAGACATGGGAATGATGTTAATCGGGTCTTGATTCGCTTGACGCTGCTG”, the binding signal is 1.46 z-score. To “CCGATTAACATCATTTCCCAAAATGATGTTAATCGGGTCTTGATTCGCTTGACGCTGCTG” belongs 2.55 z-score; to “CCGATTAACATCAATTCCCAACATGATGTTAATCGGGTCTTGATTCGCTTGACGCTGCTG”, 2.32 z-score; to “CCGATTAACATCAAGGTATTTCCTGATGTTAATCGGGTCTTGATTCGCTTGACGCTGCTG”, 1.66 z-score. The same measure for “CCGATTAACATCAATTCCCATGATGATGTTAATCGGGTCTTGATTCGCTTGACGCTGCTG”: 2.46 z-score; for “CCGATTAACATCAGGAATTTACCTGATGTTAATCGGGTCTTGATTCGCTTGACGCTGCTG”: 3.18 z-score; for “CCGATTAACATCAGAAATGGGAATGATGTTAATCGGGTCTTGATTCGCTTGACGCTGCTG”: 2.45 z-score.

“CCGATTAACATCAGGGCAGTACCTGATGTTAATCGGGTCTTGATTCGCTTGACGCTGCTG”: the binding signal stood at 1.21 z-score. Regarding “CCGATTAACATCAGGAAAAAACCTGATGTTAATCGGGTCTTGATTCGCTTGACGCTGCTG”, the binding signal turned out to be 1.77 z-score. For the sequence “CCGATTAACATCAGGTAATTTACTGATGTTAATCGGGTCTTGATTCGCTTGACGCTGCTG”, the binding signal amounted to 1.68 z-score.

Take “CCGATTAACATCAGGAATGTACCTGATGTTAATCGGGTCTTGATTCGCTTGACGCTGCTG”: the binding signal worked out at 1.98 z-score. To “CCGATTAACATCAACCATGGGAATGATGTTAATCGGGTCTTGATTCGCTTGACGCTGCTG” belongs 1.18 z-score; to “CCGATTAACATCAAATTGGGAAATGATGTTAATCGGGTCTTGATTCGCTTGACGCTGCTG”, 2.55 z-score.

“CCGATTAACATCAACTTTGGGAATGATGTTAATCGGGTCTTGATTCGCTTGACGCTGCTG”: the binding signal came out at 1.04 z-score. To “CCGATTAACATCAGGAAATTTCCTGATGTTAATCGGGTCTTGATTCGCTTGACGCTGCTG” belongs 1.72 z-score. To “CCGATTAACATCATTATGGGAAATGATGTTAATCGGGTCTTGATTCGCTTGACGCTGCTG” belongs 2.63 z-score; to “CCGATTAACATCACCCATGGGAATGATGTTAATCGGGTCTTGATTCGCTTGACGCTGCTG”, 1.13 z-score. In the case of “CCGATTAACATCAGAAATTACCATGATGTTAATCGGGTCTTGATTCGCTTGACGCTGCTG”, the binding signal was 1.45 z-score.

In the case of “CCGATTAACATCATTGGGAAAAATGATGTTAATCGGGTCTTGATTCGCTTGACGCTGCTG”, the binding signal was found to be 2.44 z-score. To “CCGATTAACATCAGGAATCTACCTGATGTTAATCGGGTCTTGATTCGCTTGACGCTGCTG” belongs 1.61 z-score; to “CCGATTAACATCAAGGAATTTCCTGATGTTAATCGGGTCTTGATTCGCTTGACGCTGCTG”, 1.75 z-score. To “CCGATTAACATCAGGAAGTTACCTGATGTTAATCGGGTCTTGATTCGCTTGACGCTGCTG” belongs 1.29 z-score; to “CCGATTAACATCAGGGATCGCCCTGATGTTAATCGGGTCTTGATTCGCTTGACGCTGCTG”, 1.19 z-score; to “CCGATTAACATCAGGATTTTACCTGATGTTAATCGGGTCTTGATTCGCTTGACGCTGCTG”, 2.01 z-score. The same measure for “CCGATTAACATCACTTTGGGAAATGATGTTAATCGGGTCTTGATTCGCTTGACGCTGCTG”: 1.89 z-score.

Values taken from PMC5700166.
